GRIN3A LBD mod: NR3A (human) ligand-binding domain modulation; AID 1259313; Tm shift relative to glycine control, % at 25 µM; NR3A LBD differential scanning fluorimetry, Tm shift; 0% = protein alone, 100% = glycine-bound protein; 2.5% of 340,000 active;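 active means melting temperature shift of at least 10% of the positive control shift, at one fixed dose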
NadD block: blocks S. aureus nicotinate mononucleotide adenylyltransferase; purified NadD enzyme, colorimetric absorbance read-out; 0.78% of 360,000 active; AID 602399; inhibition, % at 20 µM; in the data active means inhibition above about 26%
SMARCA2 activ: activators of SMARCA2 function | MG213 cells, MMTV-luciferase reporter, dexamethasone, overnight | activation, % at 9.1 µM | 1% of 370,000 active | AID 652017; in the data active means activation above about 7.8%;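 further: 0% = vehicle wells and 100% = reference activator wells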
SKN-1 block: inhibitors of C. elegans SKN-1 | 0.49% of 360,000 active | AID 624304 | C. elegans VP596 Pgst-4::GFP/RFP ratio, acrylamide-induced, 24 h | inhibition, % at 21.8 µM;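 active means interference check ratio from 0.5 to 1.5 plus GFP to RFP signal ratio inhibition reaching or exceeding a fixed threshold, cut at about 30% in these data, passing the limit was not always enough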
esBAF inh: blocks esBAF chromatin remodeling in mouse ES cells; Bmi1-luciferase knock-in reporter, 24 h; 100% = twice the neutral-well signal; reporter increase, % at 12.5 µM; 2% of 350,000 active; AID 602393; in the data active means activation above about 40%; inconclusive means no clear call, values can overlap the other calls;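 further: 0% = median of the plate's neutral control wells and 100% = double that signal; a rise in the Bmi1 reporter signal indicates esBAF inhibition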
Vif inh: HIV Vif inhibition. HEK293T cells, Vif self-association by quenched fluorescence, imaging, 24 h. 0.35% of 340,000 active. inhibition, % at 7.49 µM; in the data active means inhibition above about 50%, passing the limit was not always enough; inconclusive means no clear call, values can overlap the other calls; inactive means below about 31%
The depositor's hits bear a star; u = inconclusive; x = no result shown. The list is not random: actives were taken first. Their share in the collection is about 5.2%.

SMILES | GRIN3A LBD mod | NadD block | SMARCA2 activ | SKN-1 block | esBAF inh | Vif inh
CCCc1cn(CC[C@@H]2CC[C@@H](NC(=O)C3CCOCC3)[C@H](CO)O2)nn1 | x | x | x | x | -4 | x
CCc1ccc(NC(=O)c2cc(C)no2)cc1 | 0 | -3 | 5 | 7 | 55* | -8
COc1ccc(S(=O)(=O)N[C@@H]2C=C[C@H](CC(=O)NCc3ccccc3F)O[C@H]2CO)cc1 | x | x | x | x | -4 | x
CNC[C@@H]1OCCCC[C@@H](C)Oc2ccc(NS(=O)(=O)c3ccccc3)cc2C(=O)N([C@H](C)CO)C[C@H]1C | x | x | x | x | 5 | x
C[C@H](CO)N1C[C@H](C)[C@@H](CN(C)C(=O)Nc2ccc(F)cc2)Oc2c(NS(C)(=O)=O)cccc2C1=O | x | x | x | x | 1 | x
COCCNC(=O)c1cc2c(c(-c3cccc(-c4cccc(F)c4)c3)n1)[C@H](CCO)N([S@@](=O)C(C)(C)C)C2 | x | x | x | x | -2 | x
COc1ccc(NC(=O)CCC(=O)Nc2ccc3nc(N4CCOCC4)cc(C)c3c2)c(OC)c1 | -5 | 6 | 0 | 7 | 42* | -9
O=C(NC(Nc1nc2ccc([N+](=O)[O-])cc2s1)(C(F)(F)F)C(F)(F)F)c1cccnc1 | 1 | 0 | -11 | 17 | x | -3
S=C(NCCSCc1ccc(Cl)c(Cl)c1)Nc1ccccc1 | 22* | -5 | -1 | 10 | -2 | x
COc1cc(Cl)cc(C(c2c(C(=O)O)[nH]c3ccccc23)c2c(C(=O)O)[nH]c3ccccc23)c1O | 22* | 22 | -2 | -2 | -7 | -10
C[C@H](CO)N1C[C@H](C)[C@@H](CN(C)S(C)(=O)=O)Oc2ccc(NC(=O)C3CC3)cc2CC1=O | x | x | x | x | -4 | x
Nc1nonc1-n1nnc(C(=O)N/N=C/c2ccncc2)c1CSc1ccc(Cl)cc1 | 5 | 9 | 0 | 1 | 8 | -2
COc1ccc(S(=O)(=O)NCC2CCCO2)cc1NC(=O)c1ccccc1 (stereo not given) | 10 | -2 | 2 | -7 | 0 | -2
O=C(/C=C/c1ccccc1Cl)Nc1ccncc1 | 7 | -8 | 0 | -9 | x | x
Cc1cc(N)n(-c2ccccn2)n1 | 12* | -7 | 0 | -10 | 9 | -1
Clc1cccc(CNc2ccn3nc(-c4ccccc4)cc3n2)c1 | x | 10 | 0 | 30 | 50* | -4
N#Cc1c(C(F)(F)F)cc(-c2ccccc2)nc1SCC(=O)Nc1sc2c(c1C#N)CCC2 | 10* | 7 | -2 | 15 | x | -8
Cc1cc(Br)c(OCc2ccc(C(=O)N/N=C3\CC4CC=CC34)cc2)c(Br)c1 (stereo not given) | 12* | 21 | 2 | 9 | x | -4
O=C(/C=C/c1ccco1)Nc1ccc(C(=O)N2CCOCC2)cc1 | -1 | 0 | 3 | 8 | 16 | -12
COc1ccc(-c2cc(C(F)(F)F)nc(SCC(N)=O)n2)cc1 | -3 | -4 | -2 | 12 | 51* | -3
CC(C)NC(=O)N(C)C[C@@H]1Oc2cc(C#Cc3ccc(F)cc3)ccc2S(=O)(=O)N([C@@H](C)CO)C[C@@H]1C | x | x | x | x | 5 | x
Cc1noc(C)c1NC(=O)Nc1ccc2c(c1)C(=O)N([C@@H](C)CO)C[C@H](C)[C@H](CN(C)C(=O)Nc1ccc(C(F)(F)F)cc1)OCCCC[C@H](C)O2 | x | x | x | x | 0 | x
COc1ccc(OC(=O)N(C)C[C@H]2OCc3ccccc3-c3ccccc3C(=O)N([C@@H](C)CO)C[C@H]2C)cc1 | x | x | x | x | 4 | x
C/C(=N\N=C\c1ccccc1F)c1nnn(-c2nonc2N)c1C | 25* | 2 | 1 | 15 | x | 22
C[C@@H]1CN([C@H](C)CO)C(=O)c2cc(N(C)C)ccc2O[C@H]1CN(C)S(=O)(=O)c1ccc(F)cc1 | x | x | x | x | -4 | x
SMILES | GRIN3A LBD mod | NadD block | SMARCA2 activ | SKN-1 block | esBAF inh | Vif inh
NC(=O)NCCC1=CCCCC1 | 0 | 6 | -1 | 0 | 0 | 2
O=C(Oc1c(CN2CCOCC2)cc(Cl)c2cccnc12)c1ccc(F)cc1 | -2 | 0 | 6 | -10 | -9 | -2
C[C@H](CO)N1C[C@H](C)[C@H](CN(C)C(=O)Nc2ccc3c(c2)OCO3)Oc2c(NC(=O)c3cnccn3)cccc2C1=O | x | x | x | x | -6 | x
O=C(/C=C/c1cccnc1)c1ccccc1O | 15* | -3 | 0 | -7 | -5 | 2
Cc1cc(C(C)(C)C)cc(S(=O)(=O)Nc2cccc(C(=O)O)c2)c1C | 3 | -4 | 2 | 1 | -9 | 3
O=C(CSc1nnc2c(n1)[nH]c1ccc(F)cc12)NCc1ccc(F)cc1 | 10* | 10 | 0 | -9 | -1 | -11
O=C(Nc1ccc2c(c1)OCO2)N[C@H]1CC[C@H](CC(=O)N2CCN(c3ccccc3)CC2)O[C@H]1CO | x | x | x | x | 0 | x
CC(=O)c1sc(N/N=C\c2ccc(N(C)C)cc2)nc1C | -15 | -9 | 5 | 3 | 27 | -1
CN1C(=O)c2ccc(N3CCCC3)cc2C1=O | -3 | 0 | 3 | 14 | 23 | x
C[C@@H]1CN([C@H](C)CO)S(=O)(=O)c2ccc(C#C[C@@H](C)O)cc2O[C@@H]1CN(C)C(=O)c1ccccc1 | x | x | x | x | 2 | x
COc1ccc(Cc2nc(-c3ccc(Cl)cc3)no2)cc1 | 6 | 2 | 5 | 35* | 15 | 9
COc1ccc(/C=C2\CN(Cc3ccccc3)C/C(=C\c3ccc(OC)c(O)c3)C2=O)cc1O | 3 | 28 | 5 | 8 | -85 | 59*
C[C@@H]1CN([C@H](C)CO)C(=O)c2cccc(NS(=O)(=O)c3cccs3)c2O[C@@H]1CN(C)CC1CC1 | x | x | x | x | 4 | x
CO[C@H]1CN(C)C(=O)c2cc(C#N)ccc2OCC[C@@H]2CC[C@@H](OC)[C@H](CN(C)C(=O)[C@H]1C)O2 | x | x | x | x | 0 | x
Cc1ccc(S(=O)(=O)N[C@@H]2CC[C@@H](CCNC(=O)C3CCC3)O[C@H]2CO)cc1 | x | x | x | x | -5 | x
CCc1cccc(NC(=O)CCc2c(C)nn(-c3ccc(N4CCCCC4)nn3)c2C)c1 | 0 | 2 | 0 | 10 | -4 | 4
CCCNC(=O)C[C@@H]1CC[C@H]2[C@@H](COc3ccc(NC(=O)Nc4cccc(C)c4)cc3C(=O)N2C)O1 | x | x | x | x | 2 | x
CC(/C=C1\SC(=S)N(NC(=O)c2ccc(C)cc2)C1=O)=C\c1ccccc1 | 3 | 30* | x | -5 | -1 | 9
Cc1cnc(NC(=O)CCCNC(=O)c2ccc(Cl)cc2)s1 | 1 | -7 | 2 | -5 | 42* | -3
Fc1cccc(-c2csc(-c3ccno3)n2)c1 | -36 | -3 | -3 | 52* | x | 2
CSc1ncc(C(=O)Nc2ccc(C(C)=O)cc2)c(-c2ccccc2)n1 | -1 | -9 | 2 | 9 | 61* | 1
C[C@@H]1CN([C@H](C)CO)C(=O)c2cccc(NC(=O)C3CC3)c2O[C@H]1CN(C)C(=O)Nc1cccc2ccccc12 | x | x | x | x | 6 | x
CC(C)Cn1c(N)c(C(=O)COC(=O)c2c(O)c(Cl)cc(Cl)c2Cl)c(=O)n(C)c1=O | 11* | 5 | 1 | -18 | -2 | -16

Source: PubChem (several laboratories)
